# In the supplement of paper PMC3334620:
# The full ranking holds about 33,000 sequences; the median of “E-score (-0.5 to 0.5)” is about -0.035, and the highest 2% start at about 0.34. The sample holds the highest values, similar sequences and a random draw of the others, so the mix is not that of the screen.
# Target: T1, Mot3 (UniProt P54785)
# T1 sequence: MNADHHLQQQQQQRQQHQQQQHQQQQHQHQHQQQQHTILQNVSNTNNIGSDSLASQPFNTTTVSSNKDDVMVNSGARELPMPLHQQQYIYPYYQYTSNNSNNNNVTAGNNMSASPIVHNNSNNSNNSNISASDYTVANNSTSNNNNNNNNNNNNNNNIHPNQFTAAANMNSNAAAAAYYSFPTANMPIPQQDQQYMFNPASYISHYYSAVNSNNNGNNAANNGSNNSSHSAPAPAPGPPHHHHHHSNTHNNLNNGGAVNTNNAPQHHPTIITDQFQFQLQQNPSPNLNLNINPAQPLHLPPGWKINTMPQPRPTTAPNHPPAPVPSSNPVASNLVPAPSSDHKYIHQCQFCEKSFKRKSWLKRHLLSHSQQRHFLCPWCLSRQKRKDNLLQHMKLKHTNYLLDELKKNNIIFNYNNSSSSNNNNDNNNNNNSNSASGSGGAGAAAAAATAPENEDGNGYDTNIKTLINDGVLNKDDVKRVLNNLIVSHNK
# Assay: PBM E-score (8-mer binding enrichment) (E-score (-0.5 to 0.5)); higher = stronger / more preferred TF binding
# Conditions: protein concentration: 200 nM; construct: GST-full length
# Experimental: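 Universal 'all 10-mer' protein binding microarrays (Agilent AMADID 015681) probed with GST-tagged S. cerevisiae TFs (full-length or DBD) made by in vitro transcription/translation (PURExpress), about 100-200 nM. Bound TF was detected with fluorescent anti-GST. Each ungapped 8-mer (which stands for itself and its reverse complement) is scored by the PBM enrichment score (E-score), a modified Wilcoxon-Mann-Whitney statistic from -0.5 to +0.5, computed with the Universal PBM Analysis Suite. Scale: above 0.35 generally sequence-specific binding.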
row,Sequence,PBM E-score
1,GTAGGAGA,-0.184
2,TAAAACGA,0.0299
3,AATTGGTA,0.113
4,ACATGTGA,0.225
5,CTACGCGA,0.232
6,CGGAACGA,0.0162
7,ACGATCCA,-0.0439
8,ATCTTAAG,-0.14
9,CAAAGGAC,-0.189
10,GTTCTGGA,0.0443
11,AAGACCAT,-0.234
12,AGCATGTC,0.218
13,CATGTAGG,0.374
14,ACCCATAA,-0.196
15,AGCACGGA,0.102
16,ACCGAGAC,0.0166
17,AAGGCATA,0.321
18,ATTAGCCA,-0.147
19,ACTATTAC,0.25
20,CCTGTGCC,0.361
21,GAAGGAAC,0.468
22,CTACCAGA,0.0177
23,CTCAAGCA,-0.101
24,CATAGAAC,-0.0217
25,GTGCGGTA,-0.0948

row,Sequence,PBM E-score
1,GCAGGTCC,-0.168
2,AGCAAGGA,-0.0799
3,CAGAGCCG,-0.157
4,CTTTTCGA,-0.07
5,CCACGATC,0.0336
6,AGGTACCG,0.407
7,ATGTAAAG,0.411
8,TCTGGTCA,-0.0723
9,TCTATTCA,0.165
10,CATCAACG,0.00915
11,AGAAGGAT,0.0925
12,GCGGCACC,-0.159
13,ACAGGCCA,0.296
14,GAAATTTA,0.165
15,CACATGAA,0.185
16,TCGTGTAA,0.411
17,CGTTGATA,0.114
18,AGTTCCTC,0.0435
19,AAGGCTCA,0.336
20,CGTCGCAC,-0.243
21,AAGACCTG,-0.079
22,CTGCCTGC,0.336
23,ATGGTTGA,-0.153
24,AAGGAAAC,0.423
25,ACCTGGGA,-0.0112

row,Sequence,PBM E-score
1,CCTATTAA,0.273
2,AGTGTAAT,0.308
3,AGTTTTCA,-0.204
4,CGGCATCC,-0.0227
5,AGTCACCG,0.0455
6,TAGTAATA,0.182
7,AGCACCTA,0.199
8,CAGAAATG,0.00635
9,ACACTTAC,0.188
10,CCTTGTAG,0.311
11,ACAGTGGG,-0.0834
12,ACTAGGGG,-0.223
13,GTAATTAC,0.378
14,CACAGCTC,0.0935
15,AGGGTCTA,-0.153
16,ATACACGA,0.352
17,GAGCCCAA,-0.136
18,GATCGCAA,-0.129
19,GTGAGAGA,0.0715
20,AGGTTTGG,-0.141
21,ACTGTGTG,0.185
22,GTGTTAAC,0.352
23,ATGACCAT,0.0148
24,CGGTACGA,-0.155
25,CGTAAAAA,0.258

row,Sequence,PBM E-score
1,GGGAGGAA,-0.11
2,AGGCAATA,0.472
3,CAATGTAG,0.234
4,GATGCCTA,0.439
5,AGATAGCG,-0.0829
6,GCAAGGGA,-0.155
7,CAGAAACG,0.0904
8,GTTAGGTA,0.26
9,TGGCAACA,0.118
10,TGACTAAA,0.0227
11,AGGCACTG,0.483
12,TACACAAA,0.369
13,ATTTACAC,0.412
14,GCCAGGCA,0.436
15,CCTCGTAG,0.0397
16,AACGTGTA,0.415
17,ACACAGCG,0.318
18,GCCAGCGC,-0.236
19,GTACATGA,0.328
20,CAATGTAC,0.184
21,ATTGGCCG,-0.176
22,CTCCGAAC,-0.132
23,GAAAGGCA,0.469
24,CACTGGCC,-0.267
25,GCCGCTAA,-0.0753

row,Sequence,PBM E-score
1,ATACCCAT,0.142
2,AATAGGCC,-0.0184
3,AGCGAGAG,-0.117
4,CATGTACG,0.239
5,CGGAACAC,0.0144
6,GATGTACA,0.259
7,AGAACGCT,-0.186
8,ACATGTAT,0.357
9,ATAAGATA,0.0848
10,ATTTACAG,0.228
11,ATAGGTAA,0.356
12,ACGTTCTG,-0.0537
13,CGGGGCTA,-0.291
14,CGCGTGAA,0.172
15,AATACACA,0.389
16,AAATGCCA,-0.105
17,CCTCTGAC,-0.145
18,GACTGGAA,-0.213
19,AGCAGGCA,0.483
20,CATGCCTA,0.245
21,TGAGAGAA,-0.0743
22,CCAGTGTA,0.0502
23,AAGCCACT,-0.172
24,AGTGCCTG,0.49
25,ACGTCCAG,-0.0677

row,Sequence,PBM E-score
1,AAACATGA,0.327
2,CATGTTAG,0.332
3,CGTAGGCA,0.487
4,AAGGCGCG,0.252
5,CGCACGGA,-0.207
6,CTGTCTCA,-0.258
7,ATTACCTG,0.336
8,CATCAGGG,-0.0517
9,AGGCAGCC,0.317
10,ATGGCGGA,-0.302
11,ACTACGTG,0.0857
12,ACACGATG,0.199
13,TAAACATA,0.284
14,CACACAAA,0.151
15,CTTTTACC,0.141
16,CGTGTTCA,0.273
17,CGTGTTAA,0.418
18,CAGGAGGC,-0.0461
19,AAAGGTAT,0.102
20,ACTTCTGA,-0.101
21,AAGGCTAT,-0.0295
22,ACCAGCGT,-0.0988
23,AGCCTGCA,0.344
24,AAAGGAAC,0.456
25,ATAACCCC,-0.207

row,Sequence,PBM E-score
1,ATGTGTAC,0.285
2,TAAAGGGA,0.016
3,CAGACCAC,-0.109
4,GACCTAAA,-0.086
5,CCATCTCA,-0.228
6,TGTGTAAA,0.416
7,GGTCTAAA,-0.127
8,TCAACGGA,-0.113
9,ACTGGTGG,-0.246
10,ACCTCGCA,-0.0135
11,TACAGTAA,0.194
12,ACCGTGTG,0.175
13,ATAAAGCA,-0.12
14,AGTTCAGC,-0.141
15,AATAGGTA,0.38
16,ATCAGGAT,-0.12
17,CGTTTGTC,-0.0445
18,ACCTTGTA,0.338
19,ACGTAACG,0.0865
20,GTAAGGTA,0.321
21,GATAGGGA,-0.155
22,AGCGTGAA,-0.0361
23,GCCATGGA,-0.144
24,AAGGTAAC,0.339
25,AGGCAATC,0.481
